# Reference: PubChem BioAssay (NCI)
# Where “and” joins values, the source holds several entries; their conditions need not be identical. Identical values can stand only once. About 83,000 compounds went through this panel and 20% of them were active in at least one assay; those are over-represented in the sample as a whole.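 Cells were grown in 96-well plates and exposed to the test compound at a single concentration for 48 hours; results are reported as percent growth, with values below 10 considered active.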 Calls of active or inactive are those of the source.
# Assays:
# Assay in all cases: NCI-60 one-dose screen, 48 h (100 = growth as untreated, 0 = no growth, -100 = all killed)
# HCT-15 colon = details: 10 µM unless noted
# HT29 colon = details: 10 µM unless noted
# SNB-75 CNS = details: 10 µM unless noted
# SNB-19 CNS = details: 10 µM unless noted
# U251 CNS = details: 10 µM unless noted
# PC-3 prostate = details: 10 µM unless noted
# SK-MEL-5 melanoma = details: 10 µM unless noted
# UACC-62 melanoma = details: 10 µM unless noted
# LOX IMVI melanoma = details: 10 µM unless noted
# SK-MEL-2 melanoma = details: 10 µM unless noted
# SN12C renal = details: 10 µM unless noted
# UO-31 renal = details: 10 µM unless noted
# TK-10 renal = details: 10 µM unless noted
# CAKI-1 renal = details: 10 µM unless noted
# A498 renal = details: 10 µM unless noted
# CCRF-CEM leukemia = details: 10 µM
# MOLT-4 leukemia = details: 10 µM unless noted
# SK-MEL-28 melanoma = details: 10 µM unless noted
# ACHN renal = details: 10 µM unless noted
Structure (SMILES),growth (HCT-15 colon),growth (HT29 colon),growth (SNB-75 CNS),growth (SNB-19 CNS),growth (U251 CNS),growth (PC-3 prostate),growth (SK-MEL-5 melanoma),growth (UACC-62 melanoma),growth (LOX IMVI melanoma),growth (SK-MEL-2 melanoma),growth (SN12C renal),growth (UO-31 renal),growth (TK-10 renal),growth (CAKI-1 renal),growth (A498 renal),growth (CCRF-CEM leukemia),growth (MOLT-4 leukemia),growth (SK-MEL-28 melanoma),growth (ACHN renal)
NN1CCOC(c2ccccc2)C1 (stereo unspecified),101% (inactive),113% (inactive),109% (inactive),101% (inactive),102% (inactive),94.3% (inactive),103% (inactive),90.2% (inactive),94.6% (inactive),110% (inactive),102% (inactive),71.4% (inactive),122% (inactive),109% (inactive),107% (inactive),99.3% (inactive),76.1% (inactive),,
CC1CCC(C(C)C)C(NNC(N)=O)C1 (stereo unspecified),112% (inactive),102% (inactive),102% (inactive),98.4% (inactive),92.4% (inactive),86.2% (inactive),102% (inactive),,100% (inactive),107% (inactive),101% (inactive),86.6% (inactive),105% (inactive),98.9% (inactive),102% (inactive),106% (inactive),113% (inactive),120% (inactive),110% (inactive)
O=C1CSC2=NCCN12,107% (inactive) and 97.2% (inactive),96.4% (inactive) and 91.5% (inactive),87.5% (inactive) and 83.3% (inactive),101% (inactive) and 112% (inactive),88.7% (inactive) and 91.1% (inactive),102% (inactive) and 121% (inactive),88.9% (inactive) and 86.1% (inactive),87.1% (inactive),94% (inactive) and 90.1% (inactive),89% (inactive),106% (inactive) and 93.2% (inactive),84.6% (inactive) and 90.1% (inactive),101% (inactive) and 106% (inactive),95.6% (inactive),92.8% (inactive) and 99.7% (inactive),102% (inactive) and 88.1% (inactive),106% (inactive) and 67.1% (inactive),,
C/C(=C\c1ccccc1)c1ccccn1,103% (inactive),113% (inactive),89.1% (inactive),92.1% (inactive),107% (inactive),98.7% (inactive),103% (inactive),,112% (inactive),128% (inactive),95.8% (inactive),98.9% (inactive),162% (inactive),102% (inactive),111% (inactive),94.5% (inactive),73.3% (inactive),,
O=c1[nH]cnc2c1ncn2C1OC(CO)C(O)C1O (stereo unspecified),135% (inactive) and 124% (inactive) and 110% (inactive),116% (inactive) and 109% (inactive),115% (inactive) and 99.9% (inactive) and 98.8% (inactive),99.5% (inactive) and 106% (inactive) and 93.5% (inactive),108% (inactive) and 110% (inactive) and 102% (inactive),89.3% (inactive) and 81.6% (inactive) and 98.8% (inactive),106% (inactive) and 109% (inactive) and 107% (inactive),96.1% (inactive) and 106% (inactive) and 98.6% (inactive),101% (inactive) and 103% (inactive) and 91.7% (inactive),110% (inactive),99.8% (inactive) and 121% (inactive) and 96.1% (inactive),113% (inactive) and 102% (inactive) and 55.3% (inactive),113% (inactive) and 114% (inactive) and 106% (inactive),113% (inactive) and 95.3% (inactive) and 63.4% (inactive),116% (inactive) and 129% (inactive) and 113% (inactive),99.5% (inactive) and 90.3% (inactive) and 69.9% (inactive),93% (inactive) and 76% (inactive) and 105% (inactive),,116% (inactive) and 109% (inactive) and 105% (inactive)
CC(C)C(C)(C)c1ccc(O)cc1,105% (inactive),102% (inactive),97.8% (inactive),,102% (inactive),93.1% (inactive),99.9% (inactive),101% (inactive),98.4% (inactive),104% (inactive),102% (inactive),98.1% (inactive),107% (inactive),96.4% (inactive),102% (inactive),105% (inactive),106% (inactive),105% (inactive),112% (inactive)
COc1ccc(N/C=C/C2=[N+](C)c3ccccc3C2(C)C)c(OC)c1,99.3% (inactive),87.4% (inactive),89.5% (inactive),102% (inactive),91.2% (inactive),87.6% (inactive),90.9% (inactive),92.9% (inactive),96% (inactive),114% (inactive),96.6% (inactive),78.8% (inactive),106% (inactive),81.9% (inactive),,90.7% (inactive),104% (inactive),,104% (inactive)
N#CC(C#N)N=Nc1ccc(Cl)cc1,15.1% (inactive),24.7% (inactive),72% (inactive),94.2% (inactive),88.7% (inactive),54.7% (inactive),79.6% (inactive),,53.5% (inactive),77.3% (inactive),33.5% (inactive),10.6% (inactive),42.9% (inactive),4.49% (active),86% (inactive),28.6% (inactive),37.6% (inactive),42.2% (inactive),26.9% (inactive)
CC1=C/C(O)CC(=O)Cc2nc(co2)C(=O)N2CCC=C2C(=O)OC(C(C)C)C(C)/C=C\C(=O)NC/C=C\1 (stereo unspecified),90.1% (inactive),76.7% (inactive),80.8% (inactive),89.8% (inactive),92.9% (inactive),71.5% (inactive),96.7% (inactive),84.9% (inactive),59.6% (inactive),21.8% (inactive),87.9% (inactive),75.1% (inactive),127% (inactive),81% (inactive),90.9% (inactive),37% (inactive),77.4% (inactive),,
